From PubChem
POLI inh = blocks human DNA polymerase iota activity. Q9UNA4. Pol iota fluorescent replication assay, 10 min. Potency, µM (titrated, usually from 115 µM), for the others: at the highest dose activity, negative = inhibition, most hits filed as inhibitors. actives 1% (n = 390,000)
Target sequence (Q9UNA4 whole entry, looked up): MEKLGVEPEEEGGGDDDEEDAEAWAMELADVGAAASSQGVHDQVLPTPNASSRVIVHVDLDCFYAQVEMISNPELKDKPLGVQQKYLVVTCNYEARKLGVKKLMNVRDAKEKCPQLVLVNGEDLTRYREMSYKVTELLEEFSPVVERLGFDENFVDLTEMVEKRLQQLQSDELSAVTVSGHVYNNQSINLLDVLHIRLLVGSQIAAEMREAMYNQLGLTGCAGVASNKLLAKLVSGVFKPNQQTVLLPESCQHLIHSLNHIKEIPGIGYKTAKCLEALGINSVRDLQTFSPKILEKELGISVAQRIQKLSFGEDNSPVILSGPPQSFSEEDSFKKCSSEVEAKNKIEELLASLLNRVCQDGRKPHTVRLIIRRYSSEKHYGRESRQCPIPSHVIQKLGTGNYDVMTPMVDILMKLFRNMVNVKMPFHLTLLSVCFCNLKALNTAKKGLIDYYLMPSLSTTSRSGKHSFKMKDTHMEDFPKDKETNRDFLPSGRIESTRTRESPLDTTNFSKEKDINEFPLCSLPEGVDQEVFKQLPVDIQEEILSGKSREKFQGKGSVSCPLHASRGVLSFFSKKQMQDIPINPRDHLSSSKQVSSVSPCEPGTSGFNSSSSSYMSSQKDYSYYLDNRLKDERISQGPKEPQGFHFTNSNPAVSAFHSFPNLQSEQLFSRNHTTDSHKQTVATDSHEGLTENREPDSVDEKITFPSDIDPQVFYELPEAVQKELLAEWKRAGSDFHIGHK
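Fluorescent replication assay read twice, at 0 min and 10 min after adding 50 nM (final) substrate. Enzyme (10 nM) and compounds were first incubated 15 min at room temperature; enzyme-free buffer wells were negative controls.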
POLH inh = inhibitors of human DNA polymerase eta | actives 1.2% (n = 390,000) | recombinant Pol eta, fluorescent DNA replication assay | Potency, µM (series often up to 114 µM), for the others: top-dose activity change, negative = inhibition, actives largely listed as inhibitors; further: on the % scale 0 is the no-effect control and ±100 the full control effect
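Fluorescent replication assay: 50 nM final substrate added after a 15 min room-temperature compound preincubation with 10 nM enzyme. Signal taken at 0 min and again at 10 min.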
TDP1 block = blocks human tyrosyl-DNA phosphodiesterase 1; recombinant TDP1, AlphaScreen DNA substrate cleavage; Potency, µM (top dose mostly 130 µM), for the others: at the top dose activity change, negative = inhibition, actives largely listed as inhibitors; actives 0.28% (n = 350,000); further: on the % scale 0 is the no-effect control and ±100 the full control effect; nearly all actives have a fitted effect of over 40% in size
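Recombinant human Tdp1 (E. coli-expressed, 1 nM final) preincubated with compounds 15 min at room temperature, then 5'-biotin/3'-phosphotyrosine-FITC DNA substrate (15 nM final) added for 5 min. AlphaScreen beads (10 ug/ml final) added 10 min; cleavage lowers signal.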
FEN1 inhibitor = blocks human flap endonuclease 1. Recombinant FEN1 flap cleavage, fluorescence, 15 min. Potency, µM (highest dose often 114 µM), without a hit: top-dose activity change, negative = inhibition, usual class: inhibitors. actives 0.35% (n = 390,000); further: on the % scale 0 is the no-effect control and ±100 the full control effect; nearly all actives have a fitted effect of over 65% in size
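Quantitative HTS format: each compound was titrated, incubated with 10 nM nuclease for 15 min at room temperature, then challenged with flap substrate at 50 nM final. Signal change over 15 min gave concentration–effect curves.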
Pol beta inh = blocks human DNA polymerase beta activity; Potency, µM (series often up to 114 µM), inactives show at the top dose activity change, negative = inhibition, hits mostly inhibitors; P06746; Pol beta primer extension/strand displacement, fluorescence kinetic; actives 1.3% (n = 340,000); AID 485314; further: on the % scale 0 is the no-effect control and ±100 the full control effect
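Pol beta (10 nM) and compounds were preincubated 15 min at room temperature, then 50 nM substrate (final) started primer extension/strand displacement. Reads were taken at 0 and 10 min; concentration-response data were fitted to a four-parameter Hill equation.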
POLK inh = DNA polymerase kappa (human) inhibition; purified Pol kappa, fluorescent DNA synthesis assay, 10 min; Potency, µM (titrated, usually from 107 µM), inactives show at the highest dose activity, negative = inhibition, actives largely listed as inhibitors; AID 588579; Q9UBT6; actives 0.53% (n = 400,000); further: on the % scale 0 is the no-effect control and ±100 the full control effect
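Here, compound and 10 nM enzyme are combined for 15 min at room temperature; adding 50 nM substrate (final) starts DNA synthesis, tracked by fluorescence at 0 and 10 min against buffer-only wells.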
The depositor's hits bear a star; u = inconclusive; x = not tested or not shown; [ ] = dose if it differs, or a comment. Hits are enriched below; roughly 2.4% of the tested compounds scored in any of these assays. The call rests on the fitted dose curve; in most records, active means well fitted curve in the direction sought with a large enough effect; inconclusive means small, poorly fitted or top-dose-only effect, or another doubt; inactive means no such curve, though single readings can be large; an effect the other way counts as inactive or inconclusive. Potency means the concentration at half of the fitted maximal effect.

SMILES	POLI inh	POLH inh	TDP1 block	FEN1 inhibitor	Pol beta inh	POLK inh
O=C(Cc1cccs1)Nc1ccc(Cl)cc1	u	-8%	7%	-1%	0%	-1%
COC(=O)c1ccc(C(/C=C/[C@@H](C)C(=O)NCCN2CCCC2)NC(=O)OCc2ccccc2)cc1 (stereo not given in full)	x	x	3%	x	x	x
O=C(/C=C/c1ccc([N+](=O)[O-])cc1)/C=C/c1ccco1	x	x	5%	x	10µM*	x
O=C1CCc2cc(S(=O)(=O)Nc3cc(F)cc(Cl)c3)c(F)cc2N1	x	x	-1%	x	x	x
CC1(OC(=O)c2ccco2)C(=O)C=C2C=C(C3CC3)OC=C2C1=O (stereo not given)	u	45µM*	5%	u	x	79µM*
CC(C)C(=O)Nc1cc2c3c(c1)CCC(=O)N3CCC2	35µM*	-9%	1%	-22%	-1%	u
Cn1cnc([N+](=O)[O-])c1SCC(=O)NN	79µM*	-2%	x	-25%	-21%	u
Cc1noc(C)c1-c1cc(NC2CC2)ncn1	x	x	40µM*	x	x	-1%[60.1 µM]
COc1ccccc1C1c2ccc3ccccc3c2Oc2ncn(CCN(C)C)c(=N)c21 (stereo not given)	32%	-22%	x	-13%	27%	-2%
COc1ccc(C2CC(=O)N(CC(=O)Nc3cccc(C)c3C)c3ccccc3S2)cc1OC (stereo not given)	-7%	-21%	4%	-17%	2%	-11%
O=C(COc1ccccc1C(=O)Nc1ccccc1)Nc1ccccc1F	u	x	x	2%	x	-9%
COc1cccc(C2c3c(ncn(-c4ccc(C#N)cc4)c3=N)Oc3ccc4ccccc4c32)c1 (stereo not given)	x	x	0%	x	x	x
Cn1nnnc1SCC1=C(C(=O)O)N2C(=O)[C@@H](NC(=O)[C@H](O)c3ccccc3)[C@H]2SC1	3.2µM*	1.3µM*	16µM*	u	10µM*	1.6µM*
Cc1ccc(CSc2nnc(SCC(=O)N/N=C/C=C/c3ccco3)s2)cc1	u	u	3%	-9%	22µM*	u
O=C(COC(=O)COc1ccccc1)Nc1cccc([N+](=O)[O-])c1	46%	-6%	2%	3%	-5%	-16%
CC1CCN(S(=O)(=O)c2ccc(NC(=O)Cn3nnc(-c4ccccc4)n3)cc2)CC1	u	-11%	5%	13%	40µM*	-1%
CCOC(=O)c1ccc(NC(=O)COc2ccc(-n3cnnn3)cc2)cc1	u	u	-1%	6%	32µM*	-16%
O=C(N/N=C/c1cccnc1)c1cc(Br)ccc1O	-27%	-11%	x	6%	2%	-8%
O=[N+]([O-])c1cccc(S(=O)(=O)Nc2nc3ccccc3nc2Nc2cccc(S(=O)(=O)N3CCCCC3)c2)c1	11%	u	6%	u	u	5%[60.1 µM]
O=C(CSC1=Nc2ccccc2N=C(c2ccc(F)cc2)C1)NCc1ccc(Cl)cc1	14%	-18%	5%	3%	-20%	-8%[60.1 µM]
Cc1ccc(S(=O)(=O)N(C)CCCN(C)c2nc(-c3cccs3)nc3ccccc23)cc1	-7%	x	0%	4%	x	1%
O=C(CSc1ncccc1C(=O)Oc1ccccc1Cl)Nc1ccccc1Cl	1%	-8%	8%	-17%	0%	-16%
O=C(CSc1ccccc1)Nc1ccc(-c2nc3ccccc3[nH]2)cc1	u	u	-4%	-5%	7.1µM*	u
Cc1ccc(/C=C2\SC(=S)N(NS(=O)(=O)c3ccc(C)cc3)C2=O)cc1	7%	u	x	-10%	79µM*	-7%
Oc1ccc(/C=N/NC(=S)Nc2cccnc2)c(O)c1	7%	-13%	5%	-14%	11%	-6%
SMILES	POLI inh	POLH inh	TDP1 block	FEN1 inhibitor	Pol beta inh	POLK inh
O=C(O)/C(=C/c1ccc(Cl)c([N+](=O)[O-])c1)c1ccc(S(=O)(=O)N2CCCCC2)s1	u	28µM*	x	-4%	x	89µM*
O=C(Nc1cc(F)ccc1F)c1cnn2c1NC(=C1CC1)C=C2C(F)F	9%	x	x	0%	x	5%
O=C(CN1C(=O)S/C(=C\c2ccccc2)C1=O)Nc1cc([N+](=O)[O-])ccc1O	-21%	79µM*	10%	1%	-1%	0%
CCc1sc(C(=O)NCCc2ccc(S(N)(=O)=O)cc2)cc1Br	89µM*	-10%	2%	-3%	-1%	0%
Nc1c(SCCC(=O)O)ccc2c1C(=O)c1ccccc1C2=O	u	-29%	x	u	u	2%
O=C(O)Cc1ccc(C(=O)CSc2ccccc2)s1	25µM*	20µM*	x	-32%	16µM*	u
CCOc1ccc(S(=O)(=O)N2CCC(C(=O)N3CCN(Cc4ccccc4)CC3)CC2)cc1	-3%	-16%	2%	52%	-3%	-11%
O=C(O)c1cc(N/N=C/c2ccc(N3CCOCC3)s2)ccc1Cl	13µM*	11µM*	u	u	32µM*	28µM*
C=CCn1c(SC(F)F)nc2scc(-c3ccco3)c2c1=O	9%	-18%	4%	-17%	9%	-10%
CCCOc1ccc(-c2nn(-c3ccccc3)cc2/C=C2\SC(N)=NC2=O)cc1	50%	6%	-3%	-3%	42%	1%
CCCC(=O)Nc1nnc(Sc2ccc(N(C)C)cc2)s1	3%	5%	-1%	-7%	5%	1%
O=C(N/N=C/c1ccco1)C1CC1c1ccccc1 (stereo not given)	32µM*	u	u	-4%	16µM*	u
COc1ccc(/C=C2\SC(=Nc3ccccc3Cl)NC2=O)c(OC)c1	x	-18%	x	x	x	x
CS(=O)(=O)Nc1cccc(-c2cn3c(n2)SCC3)c1	u	-3%	2%	20µM*	0%	32µM*
O=C(CCC(=O)c1cccs1)Nc1ccc(N2CCCCC2)cc1	u	89µM*	4%	1%	u	u
Cn1cccc1Cc1nnc(SCC(=O)Nc2ccc3c(c2)OCCO3)n1-c1ccc(F)cc1	47%	-27%	11%	13%	0%	8%
CCOCCn1c(N2CCCN(C)CC2)nc2ccccc21	x	x	x	x	x	2%[19.4 µM]
